From PubChem BioAssay AID1159580 (chemical genetic matrix, 2015)
The campaign covered roughly 5,500 compounds. About 2,000 (36%) were called active. Another 18% or so got no clear call; they are omitted. Rule as the data show it: active = normalized growth mostly below about 0.91 (no sharp cut-off); inconclusive = no clear call, values can overlap the other calls; inactive = mostly above about 0.92. The list shows a part of the results.

Experiment: chemical genetic growth profiling, strain panel (AID 1159580);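 also: tested at 20 µM; growth read once vehicle control cultures reached saturation at 30 °C; 1 = growth at the plate median or of vehicle wells; lower values mean less growth of the strain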
Details: S. cerevisiae deletion strains, growth OD

Measured: normalized growth

O=c1c(-c2ccc3c(c2)OCO3)coc2cc(O)ccc12
inactive: locus YAL013W, strain DEP1, hits give low values 1 | locus YAL021C, strain ccr4, hits give low values 0.994 | locus YAL026C, strain drs2, hits give low values 1 | locus YAL030W, strain snc1, hits give low values 0.991 | locus YBL061C, strain skt5, hits give low values 0.99 | locus YBR009C, strain hhf1, hits give low values 0.978 | locus YBR021W, strain FUR4, hits give low values 0.991 | locus YBR023C, strain chs3, hits give low values 0.996 | locus YBR171W, strain sec66, hits give low values 1 | locus YBR229C, strain ROT2, hits give low values 0.989 | locus YBR231C, strain swc5, hits give low values 0.985 | locus YBR279W, strain paf1, hits give low values 0.994 | locus YCL011C, strain gbp2, hits give low values 0.999 | locus YCL016C, strain dcc1, hits give low values 0.993 | locus YCL029C, strain bik1, hits give low values 0.969 | locus YCL061C, strain MRC1, hits give low values 0.998 | locus YCL069W, strain vba3, hits give low values 1 | locus YCR088W, strain abp1, hits give low values 0.998 | locus YDL005C, strain med2, hits give low values 0.984 | locus YDL035C, strain GPR1, hits give low values 1 | locus YDL040C, strain nat1, hits give low values 0.993 | locus YDL074C, strain BRE1, hits give low values 1.04 | locus YDL101C, strain DUN1, hits give low values 0.998 | locus YDL134C, strain PPH21, hits give low values 1 | locus YDL185W, strain tfp1, hits give low values 0.981 | locus YDL192W, strain arf1, hits give low values 0.977 | locus YDR001C, strain nth1, hits give low values 1.01 | locus YDR069C, strain doa4, hits give low values 0.977 | locus YDR101C, strain arx1, hits give low values 0.98 | locus YDR137W, strain rgp1, hits give low values 0.979 | locus YDR150W, strain NUM1, hits give low values 0.995 | locus YDR159W, strain sac3, hits give low values 0.96 | locus YDR162C, strain NBP2, hits give low values 1.01 | locus YDR195W, strain ref2 0.957 | locus YDR297W, strain sur2, hits give low values 0.989 | locus YDR318W, strain mcm21, hits give low values 0.972 | locus YDR334W, strain swr1, hits give low values 1 | locus YDR335W, strain msn5, hits give low values 1 | locus YDR388W, hits give low values 0.973 | locus YDR392W, strain spt3, hits give low values 0.919 | locus YDR502C, strain sam2, hits give low values 0.992 | locus YEL003W, strain gim4, hits give low values 1 | locus YEL037C, strain rad23, hits give low values 1 | locus YEL061C, strain CIN8 (second series), hits give low values 1.01 | locus YEL061C, strain CIN8, hits give low values 0.998 | locus YER015W, strain faa2, hits give low values 0.99 | locus YER016W, strain bim1, hits give low values 0.988 | locus YER110C, hits give low values 0.979 | locus YER111C, strain swi4, hits give low values 1 | locus YER155C, strain BEM2 (second series), hits give low values 0.974 | locus YER155C, strain BEM2, hits give low values 0.995 | locus YER167W, strain BCK2, hits give low values 0.983 | locus YFR010W, strain ubp6, hits give low values 1 | locus YGL078C, strain dbp3, hits give low values 0.98 | locus YGL086W, strain mad1, hits give low values 0.983 | locus YGL167C, strain pmr1, hits give low values 0.988 | locus YGL173C, strain kem1, hits give low values 0.995 | locus YGL227W, strain vid30, hits give low values 1 | locus YGL240W, strain doc1, hits give low values 0.952 | locus YGL248W, strain PDE1, hits give low values 0.991 | locus YGL253W, strain hxk2, hits give low values 1 | locus YGR078C, strain PAC10, hits give low values 1.01 | locus YGR135W, strain pre9, hits give low values 0.987 | locus YGR229C, strain SMI1, hits give low values 1.03 | locus YGR252W, strain gcn5, hits give low values 0.932 | locus YHR013C, strain ard1, hits give low values 0.96 | locus YHR027C, strain rpn1, hits give low values 0.994 | locus YHR030C, strain SLT2, hits give low values 0.998 | locus YHR079C, strain IRE1 (second series), hits give low values 0.964 | locus YHR094C, strain hxt1, hits give low values 0.981 | locus YHR129C, strain ARP1, hits give low values 1 | locus YHR142W, strain chs7, hits give low values 1.01 | locus YHR200W, strain rpn10, hits give low values 0.978 | locus YIL066C, strain RNR3, hits give low values 0.998 | locus YIL073C, strain SPO22, hits give low values 0.93 | locus YIL125W, strain kgd1, hits give low values 0.993 | locus YIR030C, strain dcg1, hits give low values 0.984 | locus YJL092W, strain hpr5, hits give low values 1.01 | locus YJL095W, strain BCK1 (second series), hits give low values 0.989 | locus YJL095W, strain BCK1, hits give low values 1.04 | locus YJL115W, strain asf1, hits give low values 0.995 | locus YJL129C, strain trk1, hits give low values 0.99 | locus YJL134W, strain LCB3, hits give low values 0.991 | locus YJL154C, strain vps35, hits give low values 1.01 | locus YJL164C, strain tpk1, hits give low values 0.979 | locus YJL166W, strain qcr8, hits give low values 0.974 | locus YJL168C, strain set2, hits give low values 0.983 | locus YJL187C, strain SWE1 (second series), hits give low values 1 | locus YJL187C, strain SWE1, hits give low values 0.987
